Assay results from PubChem BioAssay AID463195 (Sanford-Burnham Center for Chemical Genomics, 2010).
Among all 330,000 compounds or so, about 4,600 (1.4%) were called active. The entries come from a sample that favours actives as a whole. Unmarked numbers belong to inactive results.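 How the source made its calls: active means inhibition of 40% or more at the single tested concentration; inactive means the rest.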

assay: growth inhibitors of isogenic TIM10 control yeast, primary screen, counter-screen for tim10-1 yeast inhibitor project, luminescence, uHTS (AID 463195);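 further: wild-type TIM10 isogenic control strain grown at permissive 25 °C; 0% = DMSO yeast wells and 100% = minimal medium wells without yeast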; conditions: S. cerevisiae TIM10 strain growth, BacTiter-Glo luminescence, 24 h; at 10 µM; active compounds read high

| Structure (SMILES) | inhibition |
| --- | --- |
| NS(=O)(=O)c1ccc(NC(=S)Nc2ccc(Br)c(Cl)c2)cc1 | 42.9% (active) |
| S=C(NNC(=S)NC1CC2CCC1C2)NC1CC2C=CC1C2 (stereo not given) | 31.5% |
| COc1ccccc1NC(=O)CSc1nnc(Cn2nnc(-c3ccccc3)n2)n1-c1ccccc1 | 6.08% |
| COc1ccc(C(=O)Nc2ccccc2C(=O)N/N=C/c2ccc(O)c(OC)c2)cc1 | 93.2% (active) |
| CC1=C(C(N)=O)C(c2ccc(Br)cc2)n2ncnc2N1 (stereo not given) | -4.88% |
| C=C(C)COc1ccc(-c2n[nH]c(C)c2-c2ccccc2)c(O)c1 | 45.6% (active) |
| O=[N+]([O-])c1ccccc1/C=C/CN1CCCC(CO)C1 (stereo not given) | -25% |
| O=C(OCCO)c1cc(Cl)c(C(=O)OCCO)cc1Cl | -2.48% |
| O=C(O)CCCC(=O)Nc1ccccc1-n1ccnc1 | 95.9% (active) |
| O=C(Cn1nc(CNc2ccc(Cl)cc2)[n+]2c1CCCCC2)c1ccc(Cl)cc1 | -4.18% |
| O=C1c2ccccc2C(=O)c2c1cccc2N1CCN(CCO)CC1 | 12.2% |
| CCCCC1S/C(=N/N=C/c2cccs2)NC1=O (stereo not given) | 5.03% |
| CCCCN(C(=O)/C=C/c1ccco1)c1c(N)n(CC(C)C)c(=O)[nH]c1=O | -1.39% |
| O=C(CSc1ccc(-c2ccc(Br)cc2)nn1)NCC1CCCO1 (stereo not given) | 15.2% |
| COc1ccc(Cn2c(-c3ccc(Cl)cc3)c[n+]3ccccc23)cc1 | 45.6% (active) |
| Cc1cc2cc(CNC(=O)c3cccs3)ccc2[nH]1 | -0.032% |
| O=C(NCc1ccco1)c1ccc(Cn2c(=O)c3sccc3n(Cc3ccc(F)cc3)c2=O)cc1 | 2.56% |
| COc1ccc(Cl)cc1N(CC(=O)N1CCCCC1)S(C)(=O)=O | 1.46% |
| O=C(CCc1nc(-c2ccccc2)no1)Nc1cccc(C(=O)NC2CC2)c1 | -6.75% |
| OC(c1ccccc1)c1nccn1Cc1ccccc1 (stereo not given) | 8.31% |
| O=C(Oc1c(-c2ccco2)oc2ccccc2c1=O)c1cccnc1 | 63.5% (active) |
| COc1ccc(NC(=S)NCC2CCN(c3ccc(OC)cc3)C2)cc1 (stereo not given) | 48% (active) |
| O=C(Oc1ccc(C(=S)N2CCOCC2)cc1)c1ccc(F)cc1 | 7.76% |
| O=C(CN1CCN(C(=O)C2CCCO2)CC1)Nc1c(Cl)cccc1Cl (stereo not given) | -3.56% |

| Structure (SMILES) | inhibition |
| --- | --- |
| O=C(CN1CCC(O)(c2ccccc2)CC1)Nc1ccc2c(c1)OCCO2 | -4.11% |
| COc1ccc(-n2cc(-c3ccccc3)c3c(=S)nc[nH]c32)cc1 | 33.8% |
| CN(CC(=O)Nc1ccc(OC(F)F)cc1)S(=O)(=O)/C=C/c1ccccc1 | 15.2% |
| Cc1ccccc1OCC(=O)Nc1ccc(S(=O)(=O)N2CCOCC2)cc1 | 18.7% |
| Cc1[nH]c2ccccc2c1/C=C(/C#N)C(=O)NC(C)C | 17.7% |
| O=C(OCC(=O)N(CCc1ccccc1)Cc1ccccc1)c1ccccc1[N+](=O)[O-] | 6.8% |
| Cc1ccc(N2C(=O)CC(Sc3ncn[nH]3)C2=O)cc1 (stereo not given) | 26.4% |
| O=C(CSc1cccc[n+]1[O-])c1ccc(Cl)cc1 | 1.21% |
| COc1cccc2cc(/C(C)=N/NC(=O)c3ccco3)oc12 | 7.37% |
| O=C(/C=C/c1ccc(N2CCOCC2)cc1)c1ccccc1 | 39.5% |
| N#Cc1cccc(Nc2c3c(nc4ccccc24)CCCC3)c1 | 22.5% |
| Cc1cccc(OCC(=O)Nc2ccc(NC(=O)c3ccco3)c(C)c2)c1 | -8.94% |
| O=C(O)c1cccc(NC(=S)N/N=C/c2c[nH]c3ccccc23)c1 | 11.4% |
| COc1ccccc1Oc1ccc(N2CC(C(=O)OCC(=O)c3ccc(F)cc3)CC2=O)cc1 (stereo not given) | 19.9% |
| O=C(c1ccc2nc(N3CCOCC3)sc2c1)N1CCN(c2ccc(Cl)cc2)CC1 | 39.5% |
| CCc1ccc(NC(=O)NC(C)c2ccc3c(c2)OCO3)cc1 (stereo not given) | 6.53% |
| Cc1cc(N=Nc2ccc3ccccc3c2)ccc1O | 74.2% (active) |
| Cc1noc(C)c1NC(=O)Nc1cccc2c1O[C@H](CN(C)S(=O)(=O)c1c(C)noc1C)[C@@H](C)CN([C@H](C)CO)C2=O | 9.51% |
| COc1ccc(Oc2cn[nH]c2-c2ccc(OC)cc2O)cc1 | 45.7% (active) |
| CCOc1ccc(N(CC(=O)NCC2CCCO2)S(=O)(=O)c2ccc(C)cc2)cc1 (stereo not given) | 16.8% |
| CCOC(=O)c1c(NC(=O)c2ccc(S(=O)(=O)N(C)CC3CCCO3)cc2)sc2c1CC(C)(C)NC2(C)C (stereo not given) | -10.5% |
| Cc1cccc(C)c1NC(=O)CSc1nnc(-c2ccccc2)n1Cc1ccc2c(c1)OCO2 | -0.243% |
| CCOC(=O)c1cnc2ccc(F)cc2c1Nc1ccc2c(c1)OCCO2 | 37.4% |
| Cc1cc(C)cc(NC(=O)Cn2cnc3c(nnn3Cc3ccc(F)cc3)c2=O)c1 | -9.34% |

| Structure (SMILES) | inhibition |
| --- | --- |
| O=C(CSc1ncn[nH]1)N/N=C/c1ccc(F)cc1 | -3.76% |
| CC1CCCCC12NC(=O)N(CC(=O)OCc1c(F)cccc1Cl)C2=O (stereo not given) | 1.25% |
| Cn1nnc2cc(C(=O)NCCC3=CCCCC3)ccc21 | 9.76% |
| Cc1ccc2nc(N(CCN(C)C)C(=O)C3=COCCO3)sc2c1 | 53.1% (active) |
| C=CCN(C(=O)Cn1ncc2c1-c1cc(C)ccc1OC2)c1ccccc1 | 16.6% |
| CC(C)NC(=O)NC(=O)CSc1nnc(-c2ccccc2F)n1N | 5.49% |
| NC(=O)c1ccsc1NC(=O)c1ccco1 | 8.27% |
| COc1cc(/C=C/CO)cc(OC)c1O[C@@H]1O[C@H](CO)[C@@H](O)[C@H](O)[C@H]1O | -4.81% |
| c1ccc(-c2cn3c(n2)CCc2ccc4cccnc4c2-3)cc1 | 43.3% (active) |
| N#C/C(=C\c1ccc(O)c(O)c1)C(=O)NCc1ccccc1 | -1.33% |
| O=C(N/N=C/c1ccc(Cl)cc1)c1nc2ccc([N+](=O)[O-])cc2c(=O)[nH]1 | -0.404% |
| COc1ccc(C(=O)Nc2ccc(-n3nncc3C(C)(C)C)cc2)cc1 | 53.1% (active) |
| CCCS(=O)(=O)N1CCN=C1SCc1cccc(F)c1 | -11.5% |
| CCCCN(CC)C(=O)CN(C)S(=O)(=O)c1cccc2nsnc12 | -12.4% |
| CC(C)(C)C1CCC(=NNC(=O)c2cc(-c3ccccc3)n[nH]2)CC1 (stereo not given) | -10.2% |
| O=C(CCC(=O)N1CCN(S(=O)(=O)c2ccccc2)CC1)NC1CCCc2ccccc21 (stereo not given) | 8.6% |
| O=C1c2ccccc2S(=O)(=O)c2cc(N3CCN(c4ccccn4)CC3)ccc21 | -6.37% |
| Cn1cnc([N+](=O)[O-])c1Sc1ccccc1 | 21.8% |
| O=c1ccc2cc(S(=O)(=O)Nc3ccccc3F)ccc2o1 | 4.92% |
| COc1ccc(C/C(N)=N/OC(=O)c2ccco2)cc1OC | -7.79% |
| CCOCCCN1C(=O)C2C(C(=O)Nc3ccc(OCC)cc3)C3C=CC2(O3)C1C(=O)NC1CCCCC1 (stereo not given) | 5.11% |
| COc1ccc(-c2cn3ccc(C)cc3n2)cc1 | 30.2% |
| Cn1c(-c2sccc2OCc2cccc(C(F)(F)F)c2)n[nH]c1=S | 42.2% (active) |
| COCCOC(=O)C1=C(C)N=c2s/c(=C\c3cccs3)c(=O)n2C1c1cccs1 (stereo not given) | 21.4% |

| Structure (SMILES) | inhibition |
| --- | --- |
| C=CCNC(=O)c1ccc2c3n(nc2c1)-c1ccc(C)cc1CO3 | 47% (active) |
| CC(C)CC(=O)NC(=S)Nc1ccc(F)cc1F | 41.9% (active) |
| COCCNC(=O)/C(C#N)=C/c1cccc(OCc2ccccc2)c1 | 55.7% (active) |
| O=S(=O)(ON(c1ccccc1)S(=O)(=O)c1ccccc1)c1ccccc1 | 45.9% (active) |
| Nc1cccc(-c2cc(-c3ccccc3)nc(-c3cccc(N)c3)n2)c1 | 44.2% (active) |
| O=C1/C(=C/c2cccs2)CCC1C1CCCC1 (stereo not given) | -11.5% |
| COc1cc(C=NNC(=O)c2cccnc2)ccc1OC(=O)c1ccccc1F | 7.06% |
| Cc1ccccc1OCC(=O)Nc1ccc(N2CCN(C(=O)C(C)C)CC2)c(Cl)c1 | 65.5% (active) |
| Cc1ccc(N(C(=O)c2sc(C)nc2C)C(C(=O)NC(C)(C)C)c2ccncc2)cc1 (stereo not given) | -2.14% |
| Cc1ccc(NC(=O)CN(C)C(=O)Cn2nnc(-c3ccccc3)n2)cc1 | 0.534% |
| COc1ccc(S(=O)(=O)N(C)C[C@H]2Oc3c(NC(=O)Nc4ccc5c(c4)OCO5)cccc3C(=O)N([C@H](C)CO)C[C@@H]2C)cc1 | 1.19% |
| Cc1cccc(C(=O)Nc2ccc(C(=O)/C=C/c3cccs3)cc2)c1 | 10% |
| Cc1cc[n+](-c2[nH]c(=O)sc2/C=N/NC(=O)c2ccccc2[O-])cc1C | 2.83% |
| Cc1cc(C)cc(NS(=O)(=O)Cc2ccccc2)c1 | -1.77% |
| CCOC(=O)CSc1nc2ccc(C)cc2n2cnnc12 | 3.21% |
| COc1ccc(/C=C(\C#N)C(=O)OCC(=O)N(C)C2CCS(=O)(=O)C2)cc1 (stereo not given) | 4.8% |
| Cc1ccc2occ(/C=N/NC(=O)c3ccccc3C)c(=O)c2c1 | 20.6% |
| Cc1ccc(NC(=O)Nc2nnc(-c3ccncc3)s2)cc1 | 5.77% |
| C/C(=N\Nc1cccc(C(=O)O)c1)c1ccc2c(c1)Nc1ccccc1S2 | 10.7% |
| Cc1nc(-c2ccccc2)sc1C(=O)/C=C/N(C)C | 7.98% |
| COCCCNC(=O)/C(C#N)=C/c1c(N2CCCCCC2)nc2ccccn2c1=O | -2.43% |
| CC(C)c1ccc(S(=O)(=O)N2CCN(C(C)C(=O)NC3CCCC3)CC2)cc1 (stereo not given) | -30.5% |
| Cc1ccc(NC(=O)CSc2sc3c(O)cc(=O)[nH]c3c2C#N)cc1C | -6.33% |
